From PubChem BioAssay AID1347426 (Functional Genomics Laboratory (NCATS/FGL), 2020)
Out of some 31,000 sequences screened, about 1,400 (4.5%) were called active. This excerpt belongs to a sample that is enriched for actives. Values without a mark were called inactive.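 Rule for the calls: active = median seed-adjusted z-score above 1 or below -1; inactive = the rest.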

Assay: Novel Modifiers of Survival Motor Neuron (SMN) Protein: Gene Identification via Genome-wide siRNA Screen;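 note: luminescence tracks full-length SMN protein made from the SMN2 reporter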
Conditions: HEK293T SMN2-luciferase reporter, siRNA knockdown, 72 h; actives lie on both sides
Outline: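 Genome-wide siRNA screen (10418 genes, 3 siRNAs each, 1 pmol per well) by reverse transfection in HEK293T cells stably carrying an SMN2-luciferase reporter; luminescence after 72 hours, normalized to negative-control siRNA, log10-transformed, MAD-scored.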

Sequence | median seed-adjusted z-score
CCCUCGAAUUCGCAUAGAATT against DIS3 | 0.266
AAACAAUUCCAGUCCAGUUTT against IL8RA | 0.316
AGAGGUCCUUCAAAACAGATT against ENTPD6 | 0.438
GCGGAGAUCAGAUUAGUCATT against NCL | 1.33 (active)
CUCUCGUACUUUGAACCUATT against PANK3 | -0.185
GAAUCGUUGUCAGAGCCUUTT against LMNB1 | 0.0619
CAGUCCCAAUUUCCACUUUTT against PCDHB2 | 0
GGAUCUGACAGACAAUGAUTT against ABCC3 | -0.549
GACCCUAAGCAGUAUAAGATT against CHSY3 | -0.113
CCAUUUGGAUAUCAAAGUATT against ILF2 | -0.19
CGCAAUAACUGUUUGGUAUTT against EGLN1 | 2.05 (active)
CCAUAGUAGUGACUACCAUTT against GRIA3 | -0.358
GCCUCAGAGUUCACGGACATT against ROBO4 | -0.431
ACAGCGCUCUCAAUCCCUUTT against GPR150 | -0.129
CCACCAUCCUACAAGCCUUTT against CYP2S1 | -0.196
GCACUCUGAAGAUCGAAUATT against HNRNPL | 1.04 (active)
GGAUGAGGUCUUCACCAAATT against NENF | -0.778
GCGAAUGAGUGGUAGAGGATT against ARHGAP21 | 0.229
GCUACAACUGGAUAAGGAATT against FTSJ1 | 0.0774
UGCUCGUGCUCGUUCCAAATT against ING4 | -0.152
GGAUGGGUCUCGCAAAAUATT against ZFYVE1 | -0.546
GCAUACCUCAGUUCCAAGATT against CDY2A | 0.75
GGACCAGACAACGAACUGATT against RNF135 | 0.581

Sequence | median seed-adjusted z-score
CAACGACUACAGGUCUGUATT against ITGA11 | 0.496
GCAAUGAACACCAUCCGAATT against KEAP1 | 0.207
CCAGCUUGCUUGUGUAUAATT against PPP1R14A | 0.0124
GCGGGAGCAUUAUCUCAAATT against ZNF341 | 0.356
GGAGGGUUUUCACGAUGAATT against AP2B1 | -0.214
CGAUCAUUACCUCUCCAGATT against ARHGEF4 | 0.332
GGGAAUAGCUUAUCUUGUUTT against RFC4 | -0.386
GCCCAUCACCUCUUCAUGATT against RAMP1 | -0.031
GGAAGGAAUUCAACCGGAUTT against ZNF366 | 0.585
AGGUCAAGCUUAGUGACAATT against ZDHHC8 | 0
GAGCAAAUCAAAGAACUAATT against TSC22D1 | 0
CACGGUAUAUGUUAGAGUATT against DSG3 | 0
CUGUAGAACUAGUCCUUAUTT against PRKRIR | 0
CCAAGUCCCAUACAACAAATT against C1S | -0.561
GCGCAUCUAUCAACCCAAUTT against MLNR | -0.038
AGAAAGCUUUGGGCAAAUATT against EEF1B2 | 0.388
CAAGGACAAAUUUCCCGUUTT against HOXD8 | -0.883
CGGUGACCAUAGUACAACATT against FOXK2 | -0.348
GCUUCACCCUGGCUAGAAATT against ECHDC2 | -0.0827
CAAUUACGAAUAGAAUUGATT against WEE1 | -4.05 (active)
GGCUGAUAGUUUAGGAGUUTT against EIF5B | 1.68 (active)
CCCGGAUACUUCUGAAGAATT against HNRPDL | -0.68
GGAGGAUGACAAGAUCUAUTT against RNF113A | -0.128

Sequence | median seed-adjusted z-score
CCAUCAACAUCGCAGAUGATT against ABHD11 | -0.189
CCCAAGACGUUCACCGUGATT against NF2 | -0.543
GUGUGAUGAUAUUCGAAAATT against SGPP1 | 0.0859
GGUGGUUGCUGUAUAUGGATT against KCTD9 | 1.31 (active)
CAACGGUAAUUAUCAGUCATT against FABP7 | 0.562
CAGGUUUUCUACAACAACATT against ABCA2 | -1.18 (active)
CAGUCUUCACUGACAACUATT against VIP | 1.52 (active)
CUAUGACUGGAUUAGCGUATT against BEST2 | 0.415
GCAGGUCAGUUAUCAGACUTT against SLC17A1 | -0.271
GGCUCAAUGUGGACUACAATT against HS3ST1 | 1.21 (active)
GGAGAGUGCUACAAGGUGATT against COL6A2 | 0.0119
GUCUCGUAGUGUUAUGUCUTT against GBA2 | 0.143
GAUCCUAAUAUGAAGUUAUTT against FUBP1 | -1.52 (active)
CUCUCUUAGUGUCCUUAGATT against PCDHGC4 | 0.301
CUAUAACUGUUCGUGCUUATT against USP47 | 0.3
GGACUCAGACGAGUUUUAUTT against CYP11B1 | -0.199
CGUGGAAUACUAGAGCAAATT against ACTL6A | 1.11 (active)
AGAGGGCACUGGACCUGAATT against UQCRB | 0.348
AAGACAAGCUAAAAAUGAUTT against YWHAE | 1.38 (active)
GGAUGUGGUUUAUUAUACATT against SLC16A9 | 0.125
GGCCCUUGGCCUUACUAUGTT against ACSM2B | -0.0401
GCCUUUACCCUUGAAGAAATT against ME3 | 0.166
GCCCUGACAUUUCCCGAAATT against FOXJ2 | -0.627
